Source: PubChem BioAssay (NCI)
Values joined by “and” are separate entries in the source; they are usually repeats but may differ in a detail not shown here. Identical values can stand only once. The panel holds about 83,000 compounds, 20% with a hit somewhere; the sample as a whole holds those more often.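 Percent growth is the endpoint: 0 to 100 indicates growth inhibition (40 means 60% inhibition), 0 means no net growth, and negative values indicate cell death.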 Unmarked numbers belong to inactive results. Active and inactive are the calls of the source. How the source made its calls: active means growth percent below 10; inactive means the rest.

Test system: HL-60(TB) leukemia
Experiment: NCI-60 one-dose screen, 48 h (100 = growth as untreated, 0 = no growth, -100 = all killed)
Details: 10 µM unless noted

For `CS(=O)(=O)Nc1ccc(-c2ccc3c(c2)ncn3-c2ccc(NC(=O)Nc3ccc(Cl)c(C(F)(F)F)c3)cc2)cc1`, the growth was -42.4% (active).
`CCS(=O)(=O)N1CCCC(C(=O)Nc2nc3ccc(NC(=O)c4ccc(F)c(OC)c4F)cc3s2)C1` (configuration not stated) gave a growth of 53.9%.
In the case of `CCOC(=O)c1ccc(NC(=S)NC(=O)c2ccc(NC(=O)C(C)C)cc2OC)cc1`, the growth is reported as 46.3%.
In the case of `COc1cc2cc(C(=O)N3C[C@@H](CCl)c4c3cc(OC(=O)N(CCC(=O)N3CCN(C)CC3)C3CCCCC3)c3ccccc43)[nH]c2c(OC)c1OC`, the growth is reported as -55.9% (active).
In the case of `O=C1Nc2cc(Cl)ccc2/C1=C/c1cccc(OCc2ccccn2)c1`, the growth is reported as -9.79% (active).
In the case of `CNC(=O)c1cccc(NC(=O)c2ccc3c(c2)nnn3/C(C#N)=C/c2ccccn2)c1`, the growth is reported as -14.7% (active).
In the case of `OCCCNc1oc(-c2ccccc2)nc1[P+](c1ccccc1)(c1ccccc1)c1ccccc1`, the growth is reported as -35.8% (active).
`COc1ccc(NC(=O)Cn2c(/C=C/c3cccc(OC)c3)nc3ccccc3c2=O)cc1` was tested, and the growth was 94.6%.
With `CN(C)c1nc(NCCNS(=O)(=O)c2ccc(C(=O)/C=C/c3ccc(F)cc3)cc2)nc(N2CCOCC2)n1` the growth was -20.3% (active).
`COc1ccc(/C=C/c2nc3ccccc3nc2Nc2cccc(C)c2)cc1` gave a growth of 92.8%.
`N#Cc1c(-c2ccccc2Cl)cc(-c2ccc3ccccc3c2)[nH]c1=O` gave a growth of 71.9%.
In the case of `Cc1ccc2nc3c(nc2c1)c1cc(I)ccc1n3CCN(C)C`, the growth is reported as 13.7%.
With `Cn1cc(-c2cc3nc(-c4c[nH]c5ccccc45)cc(N)n3n2)c2cc(Cl)ccc21` the growth was -24.8% (active).
For `O=C(Cn1c(-c2ccccc2)nc2ccccc21)N=Nc1c(O)[nH]c2ccc(Cl)cc12`, the growth was 57.2%.
`CCN1C(=O)N(CC)C2NNC(Sc3c(C(=O)O)c4ccccc4n(C4CCCC4)c3=O)=NC21` (configuration not stated) was tested, and the growth was -9.96% (active).
`Nc1cc(-c2c[nH]c3ccc(Br)cc23)nc2cc(-c3c[nH]c4ccccc34)nn12` was tested, and the growth was -15% (active).
For `O=C(N/N=C/c1ccc(B(O)O)s1)c1[nH]c2ccc(Br)cc2c1-c1ccccc1`, the growth was -18.2% (active).
`Cc1ccc2nc(COc3ccc(C(=O)NNC(=O)Nc4ccc(Cl)c(C(F)(F)F)c4)cc3)[nH]c2c1` showed a growth of 86.1%.
Work on `C[C@H](NC(=O)c1ccc2c(-c3ccc(C(F)(F)F)cc3)cccc2c1)c1ccccn1` yielded a growth of 23%.
With `CC(=O)C[n+]1cccc2c3ccccc3ccc21` the growth was 85%.
In the case of `O=C(Cn1nc(-c2ccccc2)ccc1=O)NN1C(=O)c2ccccc2C1=O`, the growth is reported as 101%.
With `O=C(c1ccc(Cl)cc1)C1[C@H](c2ccccc2Cl)[C@@H](c2ccccc2)NC12C(=O)Nc1ccccc12` (some centres not stated) the growth was -35.1% (active).
For `Nc1nc(C(F)(F)F)cs1`, the growth was 102%.
`CCCCCCCCCCCCCCCCCCCC(=O)NCCc1c[nH]c2ccc(O)cc12` showed a growth of 52.8%.
With `Cc1ccc(C2CC(c3ccc(S(=O)(=O)NCCNc4nc(Nc5ccc(F)cc5)nc(N(C)C)n4)cc3)=Nc3c(N)nc(N)nc3N2)cc1` (configuration not stated) the growth was -10.4% (active).
`C/C(=N\N=C\c1ccc(N(C)C)cc1)c1ccc2c(c1)Nc1ccccc1S2` showed a growth of 59.2%.
In the case of `CCCCCCCCc1ccc(C(=O)Nc2cccc(P(=O)(O)O)c2)cc1`, the growth is reported as 101%.
For `CC(C)(C)OC(=O)N1CCC2(CC1)Oc1ccccc1[C@H]1CC(c3ccc(Br)cc3)=NN12`, the growth was 64.1%.
For `CC1(C)CC(=O)C2=C(C1)OC(N)=C(c1nc3ccccc3[nH]1)C2c1ccc(Cl)cc1` (configuration not stated), the growth was 22% and 106%.
For `COc1ccc(Cn2cc(C#N)c(N)c2C(C)=O)c(OC)c1`, the growth was 99%.
Work on `O=C(Nc1nc2ccccc2s1)c1ccc(Br)cc1` yielded a growth of 99.1%.
Molecule `O=C(N=Nc1c(O)[nH]c2ccc([N+](=O)[O-])cc12)c1ccc2nc(-c3ccccc3)[nH]c2c1` has a growth of 84.7%.
